# HttQ103 aggreg = qHTS Multiplex Assay to Identify Dual Action Probes in a Cell Model of Huntington: Aggregate Formation (GFP). PC12 HttQ103-GFP aggregates, Acumen cytometry, 40 h. Potency, µM (highest dose often 46.1 µM), inactives show at the highest dose activity change, negative = inhibition, usual class: inhibitors. 1.1% of 220,000 active. AID 1688, 2009; active means well fitted curve in the direction sought with a large enough effect; inconclusive means small, poorly fitted or top-dose-only effect, or another doubt; inactive means no such curve, though single readings can be large; an effect the other way counts as inactive or inconclusive; further: potency means the concentration at half of the fitted maximal effect; on the % scale 0 is the no-effect control and ±100 the full control effect; nearly all actives have a fitted effect of over 60% in size
#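 Compounds (qHTS titration) were added to PC12 cells expressing an ecdysone-driven HTT exon 1 Q103–GFP fusion after induction with 100 nM tebufenozide. Aggregate formation was measured as GFP objects in cell lysates.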
# ALDH1A1 block = qHTS Assay for Inhibitors of Aldehyde Dehydrogenase 1 (ALDH1A1); AID 1030, 2008; Potency, µM (titrated, usually from 75.3 µM), for inactives: at the top dose activity, negative = inhibition, most hits filed as inhibitors; Aldehyde dehydrogenase 1A1 (Homo sapiens), P00352; 7.3% of 220,000 active; Purified ALDH1A1, NADH fluorescence, propionaldehyde substrate;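 further: potency means the concentration at half of the fitted maximal effect; plate controls were no enzyme wells and a reference inhibitor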
# Target sequence (P00352 whole entry, looked up): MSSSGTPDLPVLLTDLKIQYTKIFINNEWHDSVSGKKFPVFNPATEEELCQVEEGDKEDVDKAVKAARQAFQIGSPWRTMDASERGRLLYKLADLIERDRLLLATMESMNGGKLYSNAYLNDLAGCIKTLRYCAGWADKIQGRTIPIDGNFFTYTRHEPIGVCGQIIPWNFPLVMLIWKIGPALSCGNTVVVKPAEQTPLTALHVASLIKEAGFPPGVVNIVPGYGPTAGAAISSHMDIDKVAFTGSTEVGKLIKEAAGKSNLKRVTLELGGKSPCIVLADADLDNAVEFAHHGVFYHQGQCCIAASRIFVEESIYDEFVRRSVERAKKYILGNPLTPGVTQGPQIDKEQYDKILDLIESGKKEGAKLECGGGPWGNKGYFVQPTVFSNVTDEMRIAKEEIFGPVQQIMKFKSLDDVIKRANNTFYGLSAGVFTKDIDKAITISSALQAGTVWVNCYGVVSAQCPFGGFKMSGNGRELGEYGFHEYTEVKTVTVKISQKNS
# HTT cytoprotect = qHTS Multiplex Assay to Identify Dual Action Probes in a Cell Model of Huntington: Cytoprotection (ATP); PC12 HTT-Q103 induced, cytoprotection, ATP luminescence, 40 h; Potency, µM (highest dose often 56.4 µM), without a hit: cytoprotection (ATP increase), hits mostly activators; 0.14% of 230,000 active; AID 1471, 2008; active means well fitted curve in the direction sought with a large enough effect; inconclusive means small, poorly fitted or top-dose-only effect, or another doubt; inactive means no such curve, though single readings can be large; an effect the other way counts as inactive or inconclusive; further: potency means the concentration at half of the fitted maximal effect; % of control where 0% means no effect; nearly all actives have a fitted effect of over 45% in size
#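 Cells were plated at 1500 per well in phenol red-free DMEM with 5% equine and 5% calf serum. Tebufenozide (100 nM final) and compounds were added, then ATPlite reagent, and luminescence was read.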
# HPGD inh = qHTS Assay for Inhibitors of HPGD (15-Hydroxyprostaglandin Dehydrogenase). 15-hydroxyprostaglandin dehydrogenase [NAD(+)] (Homo sapiens), P15428. purified HPGD, NADH fluorescence kinetic, PGE2 substrate. Potency, µM, for inactives: at the top dose activity change, negative = inhibition, actives largely listed as inhibitors. 4.3% of 150,000 active. AID 894, 2007; further: potency means the concentration at half of the fitted maximal effect; on the % scale 0 is the no-effect control and ±100 the full control effect
#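 20 nM HPGD preincubated 15 min at room temperature with compound in 50 mM Tris-HCl pH 8, 0.01% Tween 20. Started with 1 mM NAD+ and 30 uM prostaglandin E2; NADH fluorescence (360/450 nm) read 5 times over 30-s intervals, last minus first.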
# JMJD2E inh = qHTS Assay for Inhibitors of Human Jumonji Domain Containing 2E (JMJD2E); JMJD2E catalytic domain, FDH-coupled NADH fluorescence (FDH is formaldehyde dehydrogenase); Potency, µM (top dose mostly 57.1 µM), for inactives: top-dose activity change, negative = inhibition, most hits filed as inhibitors; 1.6% of 230,000 active; AID 2147, 2009;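 further: potency means the concentration at half of the fitted maximal effect; 0% = wells with enzyme and -100% = buffer wells without enzyme; nearly all actives have a fitted effect of over 50% in size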
# CBFb-RUNX1 inh = qHTS Assay for Compounds Blocking the Interaction Between CBF-beta and RUNX1 for the Treatment of Acute Myeloid Leukemia. Runt-related transcription factor 1 (Homo sapiens) + Core-binding factor subunit beta …. AlphaScreen CBFb-His/RUNX1-biotin binding, biochemical. Potency, µM (titrated, usually from 59.8 µM), without a hit: top-dose activity, negative = inhibition, hits mostly inhibitors. 230,000 tested, under 10 active; active means well fitted curve in the direction sought with a large enough effect; inconclusive means small, poorly fitted or top-dose-only effect, or another doubt; inactive means no such curve, though single readings can be large; an effect the other way counts as inactive or inconclusive; further: % of control where 0% means no effect
#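 Bead-based AlphaScreen assay; binding partners His-tagged CBF-beta and biotinylated RUNX1 at 30 nM each. Compound exposure 15 min after a 20-min protein preincubation; bead step 90 min; all steps at room temperature.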
# An asterisk follows results filed as active; i = inactive; ? = inconclusive; . = no result shown; [ ] = dose if it differs, or a comment. The list is not random: actives were taken first. Their share in the collection is about 9.8%. Unless noted, the call rests on the fitted dose curve; in most records, active means well fitted inhibition curve with a large enough effect (not every such curve was filed as active); inconclusive means small, poorly fitted or top-dose-only effect, or another doubt; inactive means no such curve, though single readings can be large or run the other way.
SMILES,HttQ103 aggreg,ALDH1A1 block,HTT cytoprotect,HPGD inh,JMJD2E inh,CBFb-RUNX1 inh
CN1CCCNc2nc3ccccc3nc21,14%[9.22 µM],.,-9%[10 µM],.,-3%,14%
Cc1ccc(NC(=O)CNC2CCS(=O)(=O)C2)cc1C (stereo not drawn),1%,16µM*,-38%,.,3%,17%
O=C1OCCC1Sc1nnnn1-c1ccccc1 (stereo not drawn),0%,?,5%,-12%,-1%,3%
COc1cc2nc(SCC(=O)NCCc3ccccc3)n(Cc3ccco3)c(=O)c2cc1OC,12%,3.5µM*,-11%[0.074 µM],-10%,2%,0%
CCOC(=O)C1=C(N)OC2=C(C(=O)CC(C)(C)C2)C1c1cc(CSc2nnnn2C)cs1 (stereo not drawn),8%,1µM*,-59%,.,-4%,-9%
C=CCn1c(SCC(=O)Nc2ccccc2-c2ccccc2)nc2cc(C(=O)O)ccc2c1=O,10%,-5%,-16%,.,-6%,0%
O=C1Cc2ccccc2N1c1ccccc1,2%,-15%,-2%[0.074 µM],35µM*,2%,9%
CCC(C)C1NC(=O)C(CCNCS(=O)(=O)O)NC(=O)C(NC(=O)C(CCNCS(=O)(=O)O)NC(=O)C(NC(=O)C(CCNCS(=O)(=O)O)NC(=O)CCCCC(C)C)C(C)O)CCNC(=O)C(C(C)O)NC(=O)C(CCNCS(=O)(=O)O)NC(=O)C(CCNCS(=O)(=O)O)NC(=O)C(C(C)CC)NC1=O (stereo not drawn),-26%,6%,-138%,-7%,161%,1%
Cc1ccc(C(NC(=O)N2CCOCC2)C(Cl)Cl)cc1F (stereo not drawn),10%,20µM*,11%[10 µM],4%,-2%,1%
Cc1cc(Cl)ccc1N1C(=O)CC(NNC(=O)c2cccnc2)C1=O (stereo not drawn),9%,5%,8%[10 µM],-9%,5%,5%
CCc1cc(C(=O)Cc2nc3ccccc3s2)c(O)cc1OCC(=O)O,6%[9.22 µM],1%,8%[10 µM],.,?,12%
CCn1cc(C(=O)NCc2ccco2)c(=O)c2cc(S(=O)(=O)N3CCc4ccccc4C3)ccc21,-11%,20µM*,-51%[0.074 µM],-30%,?,-9%
N#CC1=C2SCC(O)(c3ccccc3)N2C(=O)CC1c1cccs1 (stereo not drawn),-11%,0.035µM*,12%,.,9%,-13%
O=c1c2cnn(-c3ccccc3)c2nnn1/N=C/c1cccnc1,-25%,0.4µM*,-11%,-7%,7%,-3%
CN(C)CCN(C(=O)c1ccc(N2C(=O)CCC2=O)cc1)c1nc2cc3c(cc2s1)OCO3,-13%,20µM*,-20%,.,-2%,1%
CCOC(=O)c1sc(-c2ccc(Br)cc2)cc1N,17%,-1%,-17%,-26%,?,21%
CC(CN(C)C)C(C)(O)Cc1ccc(Cl)cc1 (stereo not drawn),2%,?,7%,-8%,.,9%
CCNc1ncc2nc(-c3cc(F)cc(F)c3)c(=O)n(Cc3ccc(F)cc3)c2n1,.,-14%,?,.,.,.
COc1ccccc1-c1ccc(SCc2ccc([N+](=O)[O-])cc2)nn1,1%,3%,4%,.,0%,-1%
COc1ccc(OC)c(-n2cnc3cc(C(=O)O)ccc32)c1,4%,5%,-8%,16µM*,1%,4%
O=C(NC(=S)Nc1ccccc1N1CCCCC1)c1ccc(-c2cccc([N+](=O)[O-])c2)o1,19%,?,-12%,-21%,-6%,-3%
CC12CCC(CC1)C(C)(C)O2,-13%,-3%,-6%,0%,1%,5%[21.7 µM]
N#Cc1nc(COc2ccccc2)oc1N1CCCCC1,?,13µM*,-16%,?,1%,-27%
c1ccc2sc(SCc3ccc(-c4nnco4)cc3)nc2c1,?,-4%,-2%,?,-1%,-1%
NC(=S)N=Nc1c(O)n(Cc2ccccc2)c2ccccc12,?,2.5µM*,16%[10 µM],-8%,-2%,4%
COc1ccc(NC(=O)CN2CCCCC2)cc1,3%,-18%,24%[10 µM],-25%,?,9%
CCN(CC)c1ccc(NC(=S)NC(=O)c2ccco2)cc1,10%[9.22 µM],25µM*,9%[10 µM],.,-21%,?
Cc1cccc(N2CCN(C(=O)c3ccc(CS(=O)(=O)c4ccccc4C)o3)CC2C)c1 (stereo not drawn),22µM*,-4%,-143%[0.074 µM],-1%,-2%,-11%

# Assay outcomes: PubChem BioAssay, National Center for Advancing Translational Sciences (NCATS)
